# In the library only some 2.8% were active in any assay of this set; here they are far more common.
# Pol kappa inh = inhibitors of human DNA polymerase kappa; actives 0.53% (n = 400,000); purified Pol kappa, fluorescent DNA synthesis assay, 10 min; Q9UBT6; AID 588579; Potency, µM (series often up to 107 µM), for inactives: at the highest dose activity, negative = inhibition, most hits filed as inhibitors; also: potency is read from the fitted curve at half-maximal effect; % is scaled to controls: 0 for no effect and ±100 for the full control effect
#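 Kinetic fluorescence readout at 0 and 10 min followed reaction start with substrate at 50 nM final. Beforehand, enzyme (10 nM Pol kappa) stood 15 min with compound at room temperature; buffer-only wells were negative controls.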
# POLI inh = inhibitors of human DNA polymerase iota. actives 1% (n = 390,000). AID 588590. Q9UNA4. Pol iota fluorescent replication assay, 10 min. Potency, µM (doses to about 115 µM), for the others: top-dose activity, negative = inhibition, usual class: inhibitors; also: potency is read from the fitted curve at half-maximal effect
#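 Fluorescent replication assay read twice, at 0 min and 10 min after adding 50 nM (final) substrate. Enzyme (10 nM) and compounds were first incubated 15 min at room temperature; enzyme-free buffer wells were negative controls.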
# POLH inh = blocks human DNA polymerase eta activity; Potency, µM (highest dose often 114 µM), for inactives: top-dose activity change, negative = inhibition, hits mostly inhibitors; recombinant Pol eta, fluorescent DNA replication assay; actives 1.2% (n = 390,000); also: potency is read from the fitted curve at half-maximal effect; % is scaled to controls: 0 for no effect and ±100 for the full control effect
# Target sequence (Q9Y253 whole entry, looked up): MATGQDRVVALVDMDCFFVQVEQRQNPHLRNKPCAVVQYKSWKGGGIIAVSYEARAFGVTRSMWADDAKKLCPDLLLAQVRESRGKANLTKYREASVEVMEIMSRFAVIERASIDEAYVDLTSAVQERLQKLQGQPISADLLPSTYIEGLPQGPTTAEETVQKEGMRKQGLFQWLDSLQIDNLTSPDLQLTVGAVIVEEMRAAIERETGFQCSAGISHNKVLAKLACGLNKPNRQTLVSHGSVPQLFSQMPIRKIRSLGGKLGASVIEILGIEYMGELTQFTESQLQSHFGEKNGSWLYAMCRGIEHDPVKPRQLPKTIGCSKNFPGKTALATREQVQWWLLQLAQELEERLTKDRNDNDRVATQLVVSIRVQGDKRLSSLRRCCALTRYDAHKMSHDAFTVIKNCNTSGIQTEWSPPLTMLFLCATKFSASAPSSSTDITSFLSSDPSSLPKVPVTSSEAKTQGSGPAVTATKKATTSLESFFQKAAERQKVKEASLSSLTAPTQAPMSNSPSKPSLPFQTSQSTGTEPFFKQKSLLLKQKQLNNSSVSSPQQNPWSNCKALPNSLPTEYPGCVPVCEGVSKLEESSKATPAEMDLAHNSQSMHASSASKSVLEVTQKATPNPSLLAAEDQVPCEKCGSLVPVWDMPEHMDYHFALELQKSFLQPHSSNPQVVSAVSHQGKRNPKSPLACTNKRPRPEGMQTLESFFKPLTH
#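 Fluorescent replication assay: 50 nM final substrate added after a 15 min room-temperature compound preincubation with 10 nM enzyme. Signal taken at 0 min and again at 10 min.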
# WRN helicase inh = blocks human WRN helicase | Q14191 | WRN helicase unwinding, fluorescent forked duplex, kinetic | Potency, µM (top dose mostly 114 µM), inactives show at the top dose activity change, negative = inhibition, actives largely listed as inhibitors | actives 0.46% (n = 360,000); also: potency is read from the fitted curve at half-maximal effect; % is scaled to controls: 0 for no effect and ±100 for the full control effect; nearly all actives have a fitted effect of over 55% in size
#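 Primary qHTS, 1536-well format. 20 nM WRN + compound, 15 min RT; start with 100 nM forked fluorophore/quencher duplex, 2 mM ATP (final); kinetic read ex 525/em 598 nm.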
# PI5P4Ka inh = blocks human PI5P4K alpha kinase activity | P48426 | PI5P4Kalpha enzyme, ADP-Glo luminescence, 60 min; stronger effect = lower value | max response, % | actives 1.2% (n = 330,000); active = max response of -50% or lower; inconclusive = between -30% and -50%; inactive = -30% or higher; also: value at the top dose of about 77 µM; % is scaled to controls: 0 for no effect and ±100 for the full control effect
#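 Quantitative HTS of the MLSMR library against PI5P4Kalpha with substrate. ATP added last at 5 microM final; room temperature, 60 minutes. Remaining ATP depleted, ADP converted and read as luminescence.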
# POLB inh = DNA polymerase beta (human) inhibition | P06746 | Potency, µM (titrated, usually from 114 µM), without a hit: top-dose activity change, negative = inhibition, most hits filed as inhibitors | actives 1.3% (n = 340,000) | Pol beta primer extension/strand displacement, fluorescence kinetic; also: potency is read from the fitted curve at half-maximal effect; % is scaled to controls: 0 for no effect and ±100 for the full control effect
#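 Pol beta (10 nM) and compounds were preincubated 15 min at room temperature, then 50 nM substrate (final) started primer extension/strand displacement. Reads were taken at 0 and 10 min; concentration-response data were fitted to a four-parameter Hill equation.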
# An asterisk follows results filed as active; ? = inconclusive; . = not tested or not shown; [ ] = dose if it differs, or a comment. Unless noted, calls follow the shape of the dose curve; as a rule, active = well fitted curve in the direction sought with a large enough effect; inconclusive = small, poorly fitted or top-dose-only effect, or another doubt; inactive = no such curve, though single readings can be large; an effect the other way counts as inactive or inconclusive.
SMILES,Pol kappa inh,POLI inh,POLH inh,WRN helicase inh,PI5P4Ka inh,POLB inh
CCSc1n[nH]c(=S)s1,1.2%,49.9%,-17.3%,-5.4%,?,-15.0%
COc1ccc(NC(=O)CSc2nc(O)cc(=O)[nH]2)c(OC)c1,1.3%,2.2%,-7.9%,-1.7%,-7.1,-29.6%
Cc1ccc(C)c(-n2c(N)c(C#N)c3nc4ccccc4nc32)c1,-28.3%,25.1µM*,-3.4%,.,.,2.6%
COc1ccc(/C=C2\SC(=O)N(CCC(=O)Nc3ccc(S(=O)(=O)Nc4nccs4)cc3)C2=O)cc1,-4.7%,67.6%,-15.1%,-6.8%,-21.6,50.1µM*
Cc1c2oc3c(C)ccc(C(=O)NC4C(=O)NC(C(C)C)C(=O)N5CCCC5C(=O)N(C)CC(=O)N(C)C(C(C)C)C(=O)OC4C)c3nc-2c(C(=O)NC2C(=O)NC(C(C)C)C(=O)N3CCCC3C(=O)N(C)CC(=O)N(C)C(C(C)C)C(=O)OC2C)c(N)c1=O (stereo not given),4.8%[19.4 µM],.,.,.,.,.
CC1=Nc2ccccc2/C1=C/c1c(N)n2c(S(=O)(=O)CC(C)C)nsc2nc1=O,-31.2%,19.4%,39.8µM*,?,-65.2*,?
CCc1nnc(NC(=O)c2sc3nc4c(cc3c2N)CCCCCC4)s1,-42.8%,25.1µM*,39.8µM*,-10.3%[11.6 µM],-23.1,39.8µM*
COc1cc(/C=C2\SC(=Nc3ccccc3)N(CCc3c[nH]c4ccccc34)C2=O)ccc1OC(C)C(=O)O (stereo not given),-29.4%,?,?,?,?,?
CC(=O)c1cccc(NC(=O)Cc2cccs2)c1,?,-18.1%,?,-9.8%[57.1 µM],.,31.6µM*
COc1ccc(S(=O)(=O)N(CC(=O)O)c2ccccc2)cc1,-23.7%,100µM*,-5.7%,-8.1%[57.1 µM],.,15.1%
O=S(=O)(c1ccc(Oc2ccc(-c3nnco3)cc2)nc1)N1CCC(Cc2ccccc2)CC1,-14.6%,-5.9%,44.7µM*,4.8%,0.5,?
Cc1ccc(CNC(=O)c2cc3c(s2)-c2c(C)cccc2OC3)cc1,-40.6%,?,-19.1%,.,.,14.1µM*
COc1cc(OC)c(NC(=O)Cn2cnc3sc(C)c(S(=O)(=O)N4CCN(C)CC4)c3c2=O)cc1Cl,-16.9%,-15.0%,-14.1%,.,.,-1.1%
COc1cc(/C=C/C(=O)O)cc(S(=O)(=O)Nc2ccc3c(c2)OCO3)c1OC,13.5%,50.1%,-11.8%,-4.9%[57.1 µM],-53.3*,15.9%
O=C1c2ccccc2C(=Cc2cccnc2)c2ccccc21,.,.,-27.3%,-4.4%,-54.1*,.
COc1ccc(S(=O)(=O)N(CC(=O)O)c2ccccn2)cc1,-12.9%,45.2%,-2.0%,-3.0%,0.2,6.9%
Cc1cccc(C)c1NC(=O)c1oc2ccc3c(c2c1C)C(=O)CC(C)(C)O3,-3.8%,11.2%,-5.1%,.,.,32.0%
COc1ccc(-n2nc3c(c2NC(=O)C(=O)NCc2ccccc2)CSC3)cc1,-0.1%[60.1 µM],-5.9%,8.0%,.,.,1.7%
Cn1c(=O)oc2cc(S(=O)(=O)Nc3cccc(C(=O)O)c3)ccc21,-1.9%,7.2%,-20.6%,13.0%,.,9.9%
COc1ccc(CNC(=O)C2CCN(S(=O)(=O)Cc3ccccc3)CC2)cc1,-0.6%,6.8%,-11.2%,.,.,14.1µM*
O=c1c2sccc2n(Cc2cc(=O)n3ccccc3n2)c(=O)n1-c1cccc(C(F)(F)F)c1,-0.7%,19.4%,-16.8%,.,.,6.1%
O=C(CC1N=C2c3ccccc3N=C(SCc3ccc(Cl)cc3)N2C1=O)NCc1ccco1 (stereo not given),?,?,79.4µM*,-3.5%[11.6 µM],?,?
O=C(Cc1ccc(S(=O)(=O)N2CCCC2)s1)Nc1nc2c(s1)CCCC2,-26.6%,?,17.8µM*,-21.8%,?,?
CCOC(=O)c1c(NC(=O)Nc2ccc(Cl)cc2)sc(C)c1C,-2.3%,15.8%,-11.5%,5.6%,13.2,-10.8%
Oc1cc(CNCc2ccccc2)c(O)cc1CNCc1ccccc1,79.4µM*,?,?,-15.6%,-55.9*,.
SMILES,Pol kappa inh,POLI inh,POLH inh,WRN helicase inh,PI5P4Ka inh,POLB inh
CCCC[n+]1ccn(-c2nc3ccccc3nc2[N-]S(=O)(=O)c2cccs2)c1,-14.6%,46.6%,-7.0%,-6.9%,9.2,17.8µM*
O=C(COc1ccc(/C=C\[N+](=O)[O-])cc1)N1CCOCC1,-20.1%,31.6µM*,31.6µM*,-13.7%[11.6 µM],-1.5,-23.7%
Cn1c(=S)[nH]c2cc(C(=O)N3CCN(Cc4cccs4)CC3)ccc2c1=O,15.3%,9.0%,.,.,.,.
Cc1csc(NC(=O)CSCC(=O)O)c1-c1nc2ccccc2s1,1.5%,?,89.1µM*,-17.0%[11.6 µM],-0.1,-22.9%
Cc1ccccc1NC(=O)c1ccccc1OCC(=O)Nc1ccc(Br)cc1,-13.0%,10.5%,.,.,.,.
NC(=O)c1ccc2c(=O)n3c(-c4cc(Cl)c(N)c(Cl)c4)csc3nc2c1,-2.3%,50.1µM*,?,-35.4%,-10.2,?
Cc1ccc(S(=O)(=O)N2CCC(N3CCN(Cc4ccccc4)C(=O)C3=O)CC2)cc1C,4.9%,5.7%,-8.8%,.,.,39.4%
CN(C)S(=O)(=O)c1cccc(NC(=S)NNC(=O)c2cc3ccccc3cc2O)c1,-12.1%,31.7%,-14.8%,-30.5%,-60.4*,.
O=C(NCCc1ccccc1)C(=O)NCC(c1cccnc1)N1CCN(c2ccccc2F)CC1 (stereo not given),-12.3%,26.7%,-13.8%,.,.,17.3%
CCN(CC)CCCN1C=C2C(=O)C(C)(OC(=O)CCC(=O)OC)C(=O)C(Br)=C2C=C1c1ccc(OC)cc1 (stereo not given),?,?,39.8µM*,-5.9%,-29.7,.
COc1ccc(C(=O)Nc2cccc(/C=C(\CCC(=O)O)c3nc4ccccc4s3)c2)cc1,?,?,56.2µM*,-12.6%[11.6 µM],-55.7*,?
COC(=O)c1cc2sc(Cl)cc2n1CC(=O)Nc1cc(C)cc(C)c1,-19.3%,1.0%,0.7%,.,.,1.5%
COC(=O)c1ccc(CSc2nnnn2C)o1,-4.1%,32.8%,-6.4%,6.0%,.,-9.3%
O=C(CSc1nnc(NC(=O)c2ccco2)s1)Nc1ccccc1Cl,1.5%,136.9%,-5.2%,-5.0%,4.1,38.6%
COc1ccc(C(=O)NNC(=O)CN2CCC(n3nnc4cc(C(F)(F)F)ccc43)CC2)cc1,-0.3%,14.8%,4.9%,-0.7%,.,-1.3%
CN1N=C(C(C)(C)C)CC1=O,3.1%,3.98µM*,-13.7%,-1.3%[11.6 µM],0.8,3.6%
O=C1NC(=S)SC1=Cc1ccccc1C(=O)O,.,.,.,-8.8%,-77.6*,.
Cn1cnc(S(=O)(=O)N2CCC(C(=O)NCc3ccccc3)CC2)c1,-9.6%[60.1 µM],-27.9%,-7.9%,.,.,50.0%
COc1ccc(C2C3=C(Nc4ncnn42)c2ccccc2CCC3)cc1 (stereo not given),-5.1%,6.7%,12.4%,-7.8%,.,18.9%
C/C(=N\NC(=O)c1ccc(Cl)c(Cl)c1)c1ccc(Br)s1,1.3%,23.7%,-2.9%,-30.6%[57.1 µM],-2.6,?
COc1ccc(-c2nc3ccccc3s2)cc1NC(=O)c1cccc(F)c1,-3.9%[60.1 µM],?,-29.0%,.,.,12.6µM*
CCCC[n+]1c2ccccc2cc2ccccc21,-10.4%,?,-1.0%,-35.9%[11.6 µM],?,30.8%
